Assay results as given in publication PMC7862700, “An all-to-all approach to the identification of sequence-specific readers for epigenetic DNA modifications on cytosine”.

Columns and labels:
Test in all cases: DAPPL (digital affinity profiling via proximity ligation, sequencing); 10 mM Tris-HCl pH 7.5, 50 mM NaCl, 1 mM DTT, 4% glycerol, room temperature, 30 min; GST-TFs on glutathione beads, 16-mer random dsDNA library, 0.1% formaldehyde crosslink after washing; high values mean tight binding
Settings in all cases: protein: recombinant; tags: N-terminal GST; dsDNA, one strand shown
ELK1 = target: T1, ELK1 (Homo sapiens, UniProt P19419 1-428)
T1 sequence: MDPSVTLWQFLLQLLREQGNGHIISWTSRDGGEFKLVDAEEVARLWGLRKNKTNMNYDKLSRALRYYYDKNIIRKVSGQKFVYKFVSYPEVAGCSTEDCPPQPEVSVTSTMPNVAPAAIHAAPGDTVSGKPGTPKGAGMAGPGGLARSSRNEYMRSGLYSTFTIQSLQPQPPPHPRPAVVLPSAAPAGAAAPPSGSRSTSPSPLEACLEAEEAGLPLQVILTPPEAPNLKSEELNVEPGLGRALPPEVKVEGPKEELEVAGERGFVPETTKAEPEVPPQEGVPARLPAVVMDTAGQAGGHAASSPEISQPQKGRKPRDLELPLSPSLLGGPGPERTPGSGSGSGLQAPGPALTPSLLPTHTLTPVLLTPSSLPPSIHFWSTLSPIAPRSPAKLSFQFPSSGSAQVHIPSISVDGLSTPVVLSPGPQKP
Procedure, shortened: (§1)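 Human transcription factors were made in yeast as GST fusions, captured on glutathione beads and barcoded with DNA. With a tag-only sample included, the pool was incubated with 200 nmole of a random double-stranded 16-mer DNA library in Tris/NaCl/DTT/glycerol buffer at room temperature for 30 min, then crosslinked with 0.1% formaldehyde after washing, ligated by proximity, amplified and sequenced. For binding signal, each hexamer's read frequency for a factor is divided by its frequency for the tag-only sample.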

ERG = target: T2, ERG (Homo sapiens, UniProt P11308 1-479)
T2 sequence: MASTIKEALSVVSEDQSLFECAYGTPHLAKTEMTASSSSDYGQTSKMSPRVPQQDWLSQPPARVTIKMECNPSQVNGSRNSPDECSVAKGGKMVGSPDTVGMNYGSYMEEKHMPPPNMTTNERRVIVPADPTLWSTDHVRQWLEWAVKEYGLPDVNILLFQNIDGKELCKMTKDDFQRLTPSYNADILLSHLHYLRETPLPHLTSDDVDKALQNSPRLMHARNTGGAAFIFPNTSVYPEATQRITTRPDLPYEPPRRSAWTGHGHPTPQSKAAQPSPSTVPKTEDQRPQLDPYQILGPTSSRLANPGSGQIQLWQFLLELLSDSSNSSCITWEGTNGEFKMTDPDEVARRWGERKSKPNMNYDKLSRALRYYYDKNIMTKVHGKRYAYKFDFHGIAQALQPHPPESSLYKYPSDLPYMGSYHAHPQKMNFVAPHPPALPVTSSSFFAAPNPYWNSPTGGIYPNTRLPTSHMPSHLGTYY
Procedure, shortened: as §1

EHF = target: T3, EHF (Homo sapiens, UniProt Q9NZC4 1-300)
T3 sequence: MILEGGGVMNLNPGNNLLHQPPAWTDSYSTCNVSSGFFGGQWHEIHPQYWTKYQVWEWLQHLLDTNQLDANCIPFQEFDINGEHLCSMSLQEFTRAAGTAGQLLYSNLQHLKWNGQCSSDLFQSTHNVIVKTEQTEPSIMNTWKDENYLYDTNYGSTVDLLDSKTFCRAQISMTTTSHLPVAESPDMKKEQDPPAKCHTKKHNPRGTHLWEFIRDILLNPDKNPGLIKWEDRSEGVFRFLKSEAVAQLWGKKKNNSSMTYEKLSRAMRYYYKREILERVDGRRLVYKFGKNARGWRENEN
Procedure, shortened: as §1

SPIB = SPIB (Homo sapiens, UniProt Q01892 1-262)
Chain of SPIB (Q01892 whole entry): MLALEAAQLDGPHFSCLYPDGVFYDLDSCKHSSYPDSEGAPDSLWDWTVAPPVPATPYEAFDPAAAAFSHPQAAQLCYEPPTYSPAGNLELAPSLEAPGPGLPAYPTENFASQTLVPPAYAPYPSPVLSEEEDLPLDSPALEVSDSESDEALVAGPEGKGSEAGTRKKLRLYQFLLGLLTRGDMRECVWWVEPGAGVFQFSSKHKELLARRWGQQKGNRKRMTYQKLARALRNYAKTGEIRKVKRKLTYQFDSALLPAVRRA
Procedure, shortened: as §1

ELK3 = target: T4, ELK3 (Homo sapiens, UniProt P41970 1-407)
T4 sequence: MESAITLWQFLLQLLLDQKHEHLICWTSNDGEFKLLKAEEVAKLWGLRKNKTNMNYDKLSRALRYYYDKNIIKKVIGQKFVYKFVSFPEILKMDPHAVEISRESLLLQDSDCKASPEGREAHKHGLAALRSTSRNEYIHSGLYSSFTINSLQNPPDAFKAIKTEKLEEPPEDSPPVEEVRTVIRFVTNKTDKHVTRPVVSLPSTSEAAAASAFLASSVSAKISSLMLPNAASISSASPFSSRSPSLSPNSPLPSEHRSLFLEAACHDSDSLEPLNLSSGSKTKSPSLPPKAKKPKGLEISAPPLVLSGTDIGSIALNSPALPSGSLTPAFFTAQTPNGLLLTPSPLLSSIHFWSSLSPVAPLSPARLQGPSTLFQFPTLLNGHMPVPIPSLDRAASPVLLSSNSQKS
Procedure, shortened: as §1

FEV = target: T5, FEV (Homo sapiens, UniProt Q99581 1-238)
T5 sequence: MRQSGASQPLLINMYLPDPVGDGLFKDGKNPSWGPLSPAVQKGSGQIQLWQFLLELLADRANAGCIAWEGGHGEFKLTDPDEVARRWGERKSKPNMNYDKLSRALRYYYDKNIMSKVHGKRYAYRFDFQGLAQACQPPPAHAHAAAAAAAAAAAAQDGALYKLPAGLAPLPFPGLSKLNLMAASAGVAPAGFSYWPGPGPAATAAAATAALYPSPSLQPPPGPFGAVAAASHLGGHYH
Procedure, shortened: as §1

ELK4 = target: T6, ELK4 (Homo sapiens, UniProt P28324-2 1-405)
T6 sequence: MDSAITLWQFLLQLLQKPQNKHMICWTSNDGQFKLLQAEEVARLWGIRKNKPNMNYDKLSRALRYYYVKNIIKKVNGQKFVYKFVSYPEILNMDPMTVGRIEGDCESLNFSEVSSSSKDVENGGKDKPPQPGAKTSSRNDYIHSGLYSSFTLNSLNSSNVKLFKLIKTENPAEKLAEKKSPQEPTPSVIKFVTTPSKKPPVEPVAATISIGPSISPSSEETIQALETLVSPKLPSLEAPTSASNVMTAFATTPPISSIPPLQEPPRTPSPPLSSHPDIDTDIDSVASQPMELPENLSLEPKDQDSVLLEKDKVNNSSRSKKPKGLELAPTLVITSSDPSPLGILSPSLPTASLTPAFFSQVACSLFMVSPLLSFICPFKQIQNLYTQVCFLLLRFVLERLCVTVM
Procedure, shortened: as §1

ETV2 = target: T7, ETV2 (Homo sapiens, UniProt O00321 1-342)
T7 sequence: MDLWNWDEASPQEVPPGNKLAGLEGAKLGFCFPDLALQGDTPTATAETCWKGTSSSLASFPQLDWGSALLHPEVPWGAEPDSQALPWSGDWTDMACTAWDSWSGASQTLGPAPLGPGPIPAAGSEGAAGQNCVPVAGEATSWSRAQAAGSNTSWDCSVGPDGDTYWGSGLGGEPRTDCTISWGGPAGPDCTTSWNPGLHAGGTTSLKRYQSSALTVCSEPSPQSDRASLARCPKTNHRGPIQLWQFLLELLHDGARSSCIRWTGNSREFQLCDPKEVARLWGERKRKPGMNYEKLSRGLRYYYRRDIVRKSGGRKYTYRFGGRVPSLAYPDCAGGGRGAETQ
Procedure, shortened: as §1

ETV3L = target: T8, ETV3L (Homo sapiens, UniProt Q6ZN32 1-361)
T8 sequence: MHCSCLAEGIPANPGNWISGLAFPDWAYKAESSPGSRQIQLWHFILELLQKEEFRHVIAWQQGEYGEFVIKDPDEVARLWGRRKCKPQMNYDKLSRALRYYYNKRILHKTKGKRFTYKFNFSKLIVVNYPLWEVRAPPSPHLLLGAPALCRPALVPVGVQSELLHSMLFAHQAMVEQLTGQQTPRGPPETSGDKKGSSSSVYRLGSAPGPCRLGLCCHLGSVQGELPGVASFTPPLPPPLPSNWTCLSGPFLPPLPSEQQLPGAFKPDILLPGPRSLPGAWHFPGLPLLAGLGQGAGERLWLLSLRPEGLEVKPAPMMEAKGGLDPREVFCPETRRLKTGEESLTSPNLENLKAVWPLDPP
Procedure, shortened: as §1

ETV3 = target: T9, ETV3 (Homo sapiens, UniProt P41162-2 1-143)
T9 sequence: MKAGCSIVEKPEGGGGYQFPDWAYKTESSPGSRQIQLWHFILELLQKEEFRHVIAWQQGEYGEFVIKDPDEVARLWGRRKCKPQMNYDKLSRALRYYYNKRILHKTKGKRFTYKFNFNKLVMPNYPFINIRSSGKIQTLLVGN
Procedure, shortened: as §1

ETV6 = ETV6 (Homo sapiens, UniProt P41212 1-452)
Chain of ETV6 (P41212 whole entry): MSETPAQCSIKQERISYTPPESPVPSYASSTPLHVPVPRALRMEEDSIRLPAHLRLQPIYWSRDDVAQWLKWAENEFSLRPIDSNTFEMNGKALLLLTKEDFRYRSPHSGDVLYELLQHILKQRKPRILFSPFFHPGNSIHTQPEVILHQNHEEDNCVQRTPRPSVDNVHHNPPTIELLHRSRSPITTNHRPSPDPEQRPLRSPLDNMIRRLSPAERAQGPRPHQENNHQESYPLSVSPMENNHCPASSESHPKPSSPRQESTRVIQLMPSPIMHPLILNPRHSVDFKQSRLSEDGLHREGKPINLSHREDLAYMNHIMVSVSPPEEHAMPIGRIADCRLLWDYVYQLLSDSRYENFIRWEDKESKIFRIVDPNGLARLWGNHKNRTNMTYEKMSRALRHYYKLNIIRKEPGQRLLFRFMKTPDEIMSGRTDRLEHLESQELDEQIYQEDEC
Procedure, shortened: as §1

GABPA = target: T10, GABPA (Homo sapiens, UniProt Q06546 1-454)
T10 sequence: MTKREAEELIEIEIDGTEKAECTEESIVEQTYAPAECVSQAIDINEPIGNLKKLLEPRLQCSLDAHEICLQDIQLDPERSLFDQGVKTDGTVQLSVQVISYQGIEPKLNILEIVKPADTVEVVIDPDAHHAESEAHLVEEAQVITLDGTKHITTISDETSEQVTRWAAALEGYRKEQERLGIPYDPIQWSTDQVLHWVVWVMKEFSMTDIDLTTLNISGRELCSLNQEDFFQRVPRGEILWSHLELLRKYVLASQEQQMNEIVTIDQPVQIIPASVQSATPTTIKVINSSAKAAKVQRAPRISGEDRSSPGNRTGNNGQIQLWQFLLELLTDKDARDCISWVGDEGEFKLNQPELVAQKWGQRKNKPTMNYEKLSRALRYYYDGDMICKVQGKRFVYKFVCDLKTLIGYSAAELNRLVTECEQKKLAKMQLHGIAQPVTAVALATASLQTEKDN
Procedure, shortened: as §1

ELF1 = ELF1 (Homo sapiens, UniProt P32519 1-619)
Chain of ELF1 (P32519 whole entry): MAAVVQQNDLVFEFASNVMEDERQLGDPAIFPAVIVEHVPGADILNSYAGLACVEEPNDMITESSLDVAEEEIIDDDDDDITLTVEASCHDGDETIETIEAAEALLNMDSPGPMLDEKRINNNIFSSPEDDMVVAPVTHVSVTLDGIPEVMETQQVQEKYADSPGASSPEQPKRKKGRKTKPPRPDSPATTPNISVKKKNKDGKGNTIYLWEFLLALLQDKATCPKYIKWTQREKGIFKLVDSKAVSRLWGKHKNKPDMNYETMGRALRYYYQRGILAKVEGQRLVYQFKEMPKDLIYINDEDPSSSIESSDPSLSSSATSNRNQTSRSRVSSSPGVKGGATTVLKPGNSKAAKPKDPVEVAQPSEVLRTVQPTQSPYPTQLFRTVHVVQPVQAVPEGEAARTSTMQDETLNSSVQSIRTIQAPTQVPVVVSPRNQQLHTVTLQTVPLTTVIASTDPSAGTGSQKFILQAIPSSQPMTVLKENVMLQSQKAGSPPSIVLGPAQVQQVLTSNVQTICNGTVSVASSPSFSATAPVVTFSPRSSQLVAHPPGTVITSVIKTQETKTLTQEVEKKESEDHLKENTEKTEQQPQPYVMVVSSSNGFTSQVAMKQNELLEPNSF
Procedure, shortened: as §1

SPI1 = SPI1 (Homo sapiens, UniProt P17947 1-270)
Procedure, shortened: as §1

ELF4 = ELF4 (Homo sapiens, UniProt Q99607 1-663)
Chain of ELF4 (Q99607 whole entry): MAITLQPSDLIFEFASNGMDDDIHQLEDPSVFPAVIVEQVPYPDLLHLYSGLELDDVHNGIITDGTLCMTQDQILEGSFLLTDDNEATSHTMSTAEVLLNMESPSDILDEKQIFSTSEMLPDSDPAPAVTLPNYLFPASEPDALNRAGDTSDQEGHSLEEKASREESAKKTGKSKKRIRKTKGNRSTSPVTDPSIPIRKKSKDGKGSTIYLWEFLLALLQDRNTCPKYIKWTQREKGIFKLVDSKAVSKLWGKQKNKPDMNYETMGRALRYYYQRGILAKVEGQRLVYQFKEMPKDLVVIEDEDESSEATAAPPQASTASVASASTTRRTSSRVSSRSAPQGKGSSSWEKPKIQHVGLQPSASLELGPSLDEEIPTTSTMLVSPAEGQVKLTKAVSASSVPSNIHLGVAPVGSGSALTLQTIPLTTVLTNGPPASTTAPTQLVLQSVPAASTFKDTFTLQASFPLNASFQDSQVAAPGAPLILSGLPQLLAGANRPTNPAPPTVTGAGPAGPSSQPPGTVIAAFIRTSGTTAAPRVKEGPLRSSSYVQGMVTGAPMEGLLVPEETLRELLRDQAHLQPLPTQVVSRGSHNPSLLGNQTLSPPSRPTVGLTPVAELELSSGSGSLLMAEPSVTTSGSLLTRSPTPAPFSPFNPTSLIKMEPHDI
Procedure, shortened: as §1

ETV1 = ETV1 (Homo sapiens, UniProt P50549 1-477)
Chain of ETV1 (P50549 whole entry): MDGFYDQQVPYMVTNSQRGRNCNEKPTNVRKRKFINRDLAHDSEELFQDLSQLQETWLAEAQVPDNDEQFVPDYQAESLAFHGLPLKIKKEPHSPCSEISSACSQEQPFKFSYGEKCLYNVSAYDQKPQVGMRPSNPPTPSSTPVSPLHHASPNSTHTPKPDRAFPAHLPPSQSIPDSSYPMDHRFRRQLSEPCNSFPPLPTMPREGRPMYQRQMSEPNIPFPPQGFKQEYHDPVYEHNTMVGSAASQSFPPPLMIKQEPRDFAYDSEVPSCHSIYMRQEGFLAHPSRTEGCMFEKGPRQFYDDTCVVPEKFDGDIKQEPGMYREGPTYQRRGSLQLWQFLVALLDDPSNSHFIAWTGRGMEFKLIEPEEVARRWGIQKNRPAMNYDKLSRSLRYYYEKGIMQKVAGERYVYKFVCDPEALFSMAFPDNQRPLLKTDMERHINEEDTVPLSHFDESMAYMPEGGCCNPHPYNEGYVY
Procedure, shortened: as §1

ERF = target: T11, ERF (Homo sapiens, UniProt P50548 1-548)
T11 sequence: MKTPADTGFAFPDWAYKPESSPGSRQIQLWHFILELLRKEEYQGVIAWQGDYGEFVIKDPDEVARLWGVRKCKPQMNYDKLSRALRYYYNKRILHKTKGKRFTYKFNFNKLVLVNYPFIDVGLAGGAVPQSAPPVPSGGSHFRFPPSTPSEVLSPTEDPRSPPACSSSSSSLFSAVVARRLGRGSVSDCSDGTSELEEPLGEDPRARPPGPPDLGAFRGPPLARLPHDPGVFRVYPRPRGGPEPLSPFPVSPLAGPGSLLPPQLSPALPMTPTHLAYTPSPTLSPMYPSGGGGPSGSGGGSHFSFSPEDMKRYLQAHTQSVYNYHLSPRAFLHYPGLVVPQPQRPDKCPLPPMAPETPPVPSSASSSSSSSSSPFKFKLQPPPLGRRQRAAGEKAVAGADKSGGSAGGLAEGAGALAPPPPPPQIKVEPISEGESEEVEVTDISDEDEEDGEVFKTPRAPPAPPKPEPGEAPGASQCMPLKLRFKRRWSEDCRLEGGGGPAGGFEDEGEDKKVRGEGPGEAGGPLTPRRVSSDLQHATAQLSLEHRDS
Procedure, shortened: as §1

ETS2 = target: T12, ETS2 (Homo sapiens, UniProt P15036 1-469)
T12 sequence: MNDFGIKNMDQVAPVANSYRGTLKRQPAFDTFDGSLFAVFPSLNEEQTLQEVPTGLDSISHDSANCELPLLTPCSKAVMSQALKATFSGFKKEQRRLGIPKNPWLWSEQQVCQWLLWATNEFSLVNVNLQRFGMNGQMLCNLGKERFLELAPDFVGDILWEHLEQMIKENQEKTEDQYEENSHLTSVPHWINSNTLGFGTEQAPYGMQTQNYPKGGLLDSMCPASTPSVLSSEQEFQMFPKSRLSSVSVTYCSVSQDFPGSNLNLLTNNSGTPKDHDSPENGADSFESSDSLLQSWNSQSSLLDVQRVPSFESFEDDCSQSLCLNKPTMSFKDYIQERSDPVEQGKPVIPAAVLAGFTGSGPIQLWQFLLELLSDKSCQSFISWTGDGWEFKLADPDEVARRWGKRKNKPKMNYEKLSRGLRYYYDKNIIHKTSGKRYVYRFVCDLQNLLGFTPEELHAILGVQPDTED
Procedure, shortened: as §1

Sequence | binding signal (ELK1) | binding signal (ERG) | binding signal (EHF) | binding signal (SPIB) | binding signal (ELK3) | binding signal (FEV) | binding signal (ELK4) | binding signal (ETV2) | binding signal (ETV3L) | binding signal (ETV3) | binding signal (ETV6) | binding signal (GABPA) | binding signal (ELF1) | binding signal (SPI1) | binding signal (ELF4) | binding signal (ETV1) | binding signal (ERF) | binding signal (ETS2)
CCGGCG | 1.09 fold enrichment (6-mer frequency, TF over GST control) | 1.09 fold enrichment (6-mer frequency, TF over GST control) | 1.03 fold enrichment (6-mer frequency, TF over GST control) | 1.15 fold enrichment (6-mer frequency, TF over GST control) | 1.02 fold enrichment (6-mer frequency, TF over GST control) | 1.25 fold enrichment (6-mer frequency, TF over GST control) | 1.14 fold enrichment (6-mer frequency, TF over GST control) | 1.04 fold enrichment (6-mer frequency, TF over GST control) | 1.07 fold enrichment (6-mer frequency, TF over GST control) | 1.05 fold enrichment (6-mer frequency, TF over GST control) | 1.11 fold enrichment (6-mer frequency, TF over GST control) | – | – | – | – | – | – | –
CACCGC | 1.01 fold enrichment (6-mer frequency, TF over GST control) | 1.02 fold enrichment (6-mer frequency, TF over GST control) | 1.08 fold enrichment (6-mer frequency, TF over GST control) | – | 1.06 fold enrichment (6-mer frequency, TF over GST control) | 1.04 fold enrichment (6-mer frequency, TF over GST control) | 1 fold enrichment (6-mer frequency, TF over GST control) | – | – | 1.04 fold enrichment (6-mer frequency, TF over GST control) | – | 1.06 fold enrichment (6-mer frequency, TF over GST control) | 1.04 fold enrichment (6-mer frequency, TF over GST control) | 1.01 fold enrichment (6-mer frequency, TF over GST control) | 1.06 fold enrichment (6-mer frequency, TF over GST control) | 1 fold enrichment (6-mer frequency, TF over GST control) | 1.07 fold enrichment (6-mer frequency, TF over GST control) | 1.05 fold enrichment (6-mer frequency, TF over GST control)
